From PubChem BioAssay
Compounds with a hit are over-represented: about 27% of the library has one in this group of screens.
CYP2C9 act = human CYP2C9 activators, primary screen, biochemical, luminescence; hit rate 1.4% among 96,000; recombinant CYP2C9, luciferin-H conversion; stronger effect = higher value; factor 1 = untreated enzyme, 0 = blocked; activation factor at 5 µM; AID 1024, 2008;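 active means activation factor of 2 or more for CYP2C9 at a 5 µM dose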
CYP2C19 activ = human CYP2C19 activators, primary screen, biochemical, luminescence; Cytochrome P450 2C19 (Homo sapiens), P33261; recombinant CYP2C19, luciferin-H EGE luminescence; stronger effect = higher value; 0 = fully inhibited enzyme, 1 = untreated enzyme; 96,000 tested, under 10 active; activation factor at 5 µM;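 active means activation factor of at least 2 at 5 µM in the primary screen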
CYP2C19 inhib = blockers of cytochrome P450 2C19 activity – biochemical, luminescence, ADME assay, primary screen; P33261; CYP2C19 Supersomes, luciferin-H EGE luminescence, 30 min; inhibition, % at 5 µM; hit rate 21% among 96,000;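 active means CYP2C19 inhibition above a set limit at 5 µM in the primary screen, cut at about 50% in these data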
Cav3 T inh = Cav3.2 calcium influx blockers – cell-based, Fluo-4 calcium fluorescence, FDSS, MLSMR library, primary screen; Voltage-dependent T-type calcium channel subunit alpha-1H (Homo sapiens), O95180; hit rate 4% among 100,000; B-score at 10 µM; AID 449739, 2010; Cav3.2-expressing cells; stronger effect = lower value;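 active means single-dose well whose peak fluorescence ratio is a statistical outlier from its plate by either plate-standardised score or position-corrected B-score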
Pyk2 oligo antag = antagonists of Pyk2 self-association, primary screen, Q293 cells, FERM NanoBiT luminescence, HTS | z-score (the deposit names both 25 µM and 10 µM) | stronger effect = lower value | hit rate 0.83% among 99,000 | Protein-tyrosine kinase 2-beta (Homo sapiens), Q14289;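 active means Z-score of -3 or lower, scaled per plate to the spread of control and sample wells; inactive means z-score above -3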;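 further: negative z-score means lost luminescence so less FERM oligomerization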
Target sequence (Q14289 whole entry, looked up): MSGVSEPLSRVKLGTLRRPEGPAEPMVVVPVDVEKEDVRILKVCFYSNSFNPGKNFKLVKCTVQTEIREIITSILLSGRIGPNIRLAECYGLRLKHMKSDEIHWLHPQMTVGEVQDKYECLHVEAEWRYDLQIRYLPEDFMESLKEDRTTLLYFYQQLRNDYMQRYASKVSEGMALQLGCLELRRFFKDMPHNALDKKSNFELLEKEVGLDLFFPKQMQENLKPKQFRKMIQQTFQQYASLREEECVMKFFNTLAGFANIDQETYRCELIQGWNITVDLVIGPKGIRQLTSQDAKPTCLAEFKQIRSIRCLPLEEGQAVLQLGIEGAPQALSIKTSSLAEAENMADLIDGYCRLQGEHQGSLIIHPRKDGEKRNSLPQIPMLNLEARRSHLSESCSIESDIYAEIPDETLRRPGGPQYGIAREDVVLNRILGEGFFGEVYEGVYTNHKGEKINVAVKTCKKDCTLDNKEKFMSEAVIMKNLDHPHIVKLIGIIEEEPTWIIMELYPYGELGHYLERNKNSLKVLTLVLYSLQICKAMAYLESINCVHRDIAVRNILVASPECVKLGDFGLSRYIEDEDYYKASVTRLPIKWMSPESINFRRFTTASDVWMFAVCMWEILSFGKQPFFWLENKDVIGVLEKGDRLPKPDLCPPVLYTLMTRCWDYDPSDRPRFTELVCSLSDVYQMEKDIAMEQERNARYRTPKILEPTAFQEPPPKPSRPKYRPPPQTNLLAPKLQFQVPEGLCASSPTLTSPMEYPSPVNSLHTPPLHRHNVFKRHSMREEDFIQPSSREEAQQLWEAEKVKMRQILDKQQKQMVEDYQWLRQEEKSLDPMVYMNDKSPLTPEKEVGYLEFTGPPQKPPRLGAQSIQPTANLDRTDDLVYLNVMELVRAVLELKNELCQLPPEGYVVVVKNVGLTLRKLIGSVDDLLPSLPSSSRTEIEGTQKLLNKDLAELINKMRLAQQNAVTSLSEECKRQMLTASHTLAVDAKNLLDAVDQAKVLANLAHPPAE
CYP2C9 inhib = blockers of cytochrome P450 2C9 activity – biochemical, luminescence, ADME assay, primary screen. hit rate 20% among 96,000. inhibition, % at 5 µM. CYP2C9 Supersomes, luciferin-H conversion;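 active means blocking of liver enzyme CYP2C9 beyond about 50% at 5 µM, limit read from the data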
Hits are given with their value; n = inactive; x = no result shown.

SMILES	CYP2C9 act	CYP2C19 activ	CYP2C19 inhib	Cav3 T inh	Pyk2 oligo antag	CYP2C9 inhib
COc1ccc(-c2cc(C(=O)Nc3c(C)nn(Cc4ccccc4Cl)c3C)no2)cc1	n	n	n	n	n	n
CCOc1ccc(NC(=O)CN(C)c2ccc(S(=O)(=O)N(C(C)C)C(C)C)cn2)cc1OCC	n	n	n	n	n	57
Nc1cccc(C(=O)Nc2ccco2)c1	n	n	98	n	n	79
CCOC(=O)c1c(-c2ccc(C)o2)csc1NC(=O)CN1CCOCC1	n	n	54.0	n	n	72.1
N=C1C(=O)OCC1c1cc(Cl)ccc1NC(=O)Nc1ccccc1 (stereo not drawn)	x	x	x	n	n	x
COc1ccc(/C=C/C(=O)Nc2c(C)nn(C)c2C)cc1COc1ccc(Cl)cc1Br	x	x	x	n	n	x
CC(C)NC(=O)Cn1nc(C(F)(F)F)c2c1CCC2	x	x	x	n	n	x
Cn1nc(-c2ccc(OCC(N)=O)cc2)c2ccccc2c1=O	n	n	n	n	n	61
CC(C)(C)C(=O)Nc1nc(-c2ccc3c(c2)OCO3)cs1	n	n	92	x	n	94
COC(=O)CCC(=O)Nc1ccc(S(=O)(=O)N2CCCCCC2)cc1	n	n	n	n	n	n
C/C=C\C=C/C(=O)Nc1cccc(C2=NOC3(C2)C[C@H](C(N)=O)N(C(=O)Cc2ccc([N+](=O)[O-])cc2)C3)c1 (stereo partly drawn)	x	x	x	n	x	x
CN(C)S(=O)(=O)Nc1ccccc1C(N)=O	n	n	n	n	n	n
COc1cccc(NC(=O)c2nc3ncccn3n2)c1	2	n	n	n	n	n
Cc1ccc(/C=C/c2ccc(=O)n(Cc3ccccc3Cl)n2)cc1	n	n	n	n	n	n
CCOC(=O)c1cnc(SCC(=O)c2ccccc2)nc1N	n	n	78	n	n	n
O=C(NC1CCCc2ccccc21)c1cncc(Br)c1 (stereo not drawn)	n	n	n	n	n	n
COC(=O)c1cc(NC(=O)CC2NC3CCCCC3NC2=O)cc(C(=O)OC)c1 (stereo not drawn)	n	n	n	n	n	n
CCOC(=O)C1=C(C)N(CCCC(=O)O)C(=O)NC1c1cccs1 (stereo not drawn)	x	x	x	n	x	x
Cc1ccc(NC(C(N)=O)c2c(C)[nH]c(=O)[nH]c2=O)cc1 (stereo not drawn)	n	n	n	n	n	n
CCOC(=O)c1cc(-c2ccc(C)cc2)n(CC(=O)NCc2ccco2)c1C	n	n	83	n	x	77
COc1cnc(-c2ccccn2)nc1Sc1cccc(Cl)c1	n	n	n	n	n	n
Cc1ccc(CNC(=O)CSc2n[nH]c(N)n2)cc1	n	n	n	n	n	n
CCOc1ccc(-c2cc(N)n(S(=O)(=O)c3ccc(OC)c(OC)c3)n2)cc1	n	n	n	n	x	n
CCn1c(NCc2cccs2)nc2ccccc21	n	n	57	n	n	n
COc1ccc(C(=O)OCC(=O)c2ccccc2)cc1S(=O)(=O)N1CCOCC1	n	n	77.7	n	n	55.7
SMILES	CYP2C9 act	CYP2C19 activ	CYP2C19 inhib	Cav3 T inh	Pyk2 oligo antag	CYP2C9 inhib
O=C(Nc1ccc(S(=O)(=O)Nc2ncccn2)cc1)c1ccco1	n	n	n	n	n	n
Cc1cc(C)c(NC(=O)C2CCN(c3cnccn3)CC2)c(C)c1	x	x	x	n	n	x
Cc1ccc(-n2c(C)nc3c(cnn3-c3ccc(F)cc3)c2=O)cc1C	n	n	n	n	n	n
O=C(CSc1nnc(-c2cccnc2)n1Cc1ccco1)N1CCc2ccccc21	n	n	55.7	n	n	n
COC(=O)c1ccccc1NC(=O)CCS(=O)(=O)c1ccc(Br)s1	n	n	62	n	n	n
O=C(NC1CCCC1)C(c1cccs1)N(CC1CCCO1)C(=O)Cc1cccs1 (stereo not drawn)	n	n	n	x	n	n
O=C(c1ccc(Br)cc1)N1CCN(S(=O)(=O)c2ccccc2)CC1	n	n	70	n	x	n
Cn1c(C(O)c2ccc(Cl)cc2)nc(Cl)c1Cl (stereo not drawn)	n	n	91.0	n	n	n
COc1ccc2c(c1)c(C(O)CN1CCC(Cc3ccccc3)CC1)c(C)n2C (stereo not drawn)	n	n	n	x	n	n
COc1cccc(-n2c(C)c(C(C)=O)c(C(C)=O)c2C)c1	n	n	77	n	n	78
Cc1nnc(SCCC(=O)Nc2ccc(F)cc2)s1	n	n	n	n	n	n
Cc1cc(NS(=O)(=O)c2ccc(NC(=O)C(c3ccccc3)c3ccccc3)cc2)no1	n	n	n	n	n	64.5
COc1ccc(CNc2nc3c(c(C(F)(F)F)n2)CCCCC3)cc1	n	n	n	n	x	53
O=C(NCCCn1ccnc1)c1sc2cccc(F)c2c1Cl	n	n	96	n	n	91
Cn1c(Cn2c(=O)sc3ccccc32)nnc1SCC(=O)NC1CCCC1	x	x	x	n	x	x
COc1ccc2cc(CN(CC3CCCO3)S(=O)(=O)c3ccccc3)c(=O)[nH]c2c1 (stereo not drawn)	n	n	n	n	n	86
CC1=C(C(N)=O)C(c2ccccc2)n2nc(-c3cccc(C)c3)nc2N1 (stereo not drawn)	n	n	50	n	x	n
CC(NC(=O)CN1CCN(c2ncccn2)CC1)c1ccc(F)cc1 (stereo not drawn)	n	n	n	n	n	92
Cc1ccccc1-c1nnc(SCC(=O)Nc2ccc(Cl)cc2)n1N	n	n	54.1	n	n	70.1
CC(=O)Nc1ccc(S(=O)(=O)Oc2ccc(/C=N/NC(=O)c3ccc(Cl)cc3)cc2)cc1	n	n	n	n	n	n
Cc1ccc(CNC(=O)CSc2nc(N3CCCCC3)nc(N3CCCCC3)n2)cc1	n	n	71	n	n	n
O=C(Nc1nc(-c2ccccc2)cs1)c1cccc([N+](=O)[O-])c1	n	n	n	n	n	n
CCOC(=O)c1ccccc1NC(=O)CSc1nnc(COc2ccccc2C)n1C	n	n	n	-4.64	n	n
Cc1ccc2occ(CN3CCN(c4ccccc4)CC3)c(=O)c2c1	n	n	81.8	n	n	n
COc1ccc(-c2onc(C)c2-c2ccc(C(=O)OC(C)C)o2)c(O)c1	n	n	98	-5.2	n	98
CCOC(=O)c1[nH]c(Cc2[nH]c(C(=O)OCC)c(C)c2CCC(=O)OC)c(CCC(=O)OC)c1C	n	n	58	-8.4	n	72
